Laboratory results taken from the supplement of paper PMC6555819.

Assays:
Assay in all cases: PBM binding z-score (relative to random genomic background probes); higher = stronger binding; sequences stand for … in GC…GCGATTGACAGCGTAGAATGAAGG
[1] = test system: RARb homodimer (NR concentration 270 nM)
How it was run: (§1)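 Scanned fluorescence from custom Agilent 4×180K protein-binding microarrays was regression-normalized. Binding z-scores use random background probes as reference. Ligand-free nuclear receptor dimers were incubated on the arrays for 1 h and detected with antibodies against each partner (one per run).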

[2] = test system: RARg:RXRa (NR concentration 270 nM, RXRa partner concentration 90 nM)
How it was run: as §1

[3] = test system: RARg homodimer (NR concentration 270 nM)
How it was run: as §1

[4] = test system: RXRa DBDmut IVT, anti-RXR (DBD mutation: RXRa K156A/R161A, NR concentration 90 nM)
How it was run: as §1

[5] = test system: RXRa homodimer (NR concentration 180 nM)
How it was run: as §1

[6] = test system: THRa:RXRa (NR concentration 90 nM, RXRa partner concentration 90 nM)
How it was run: as §1

[7] = test system: THRa homodimer (NR concentration 90 nM)
How it was run: as §1

[8] = test system: VDR homodimer (NR concentration 270 nM)
How it was run: as §1

| Sequence | PBM binding z-score [1] | PBM binding z-score [2] | PBM binding z-score [3] | PBM binding z-score [4] | PBM binding z-score [5] | PBM binding z-score [6] | PBM binding z-score [7] | PBM binding z-score [8] |
| --- | --- | --- | --- | --- | --- | --- | --- | --- |
| TCGAGTAGGTTAGTCGGGTCATTCAGCCAACATA | 2.2 | 1.93 | 1.5 | 0.747 | 2.1 | 3.06 | 1.48 | 2.35 |
| TCGAGTAGGTTAGTCGGGGCATCCAGCCAACATA | 0.213 | 0.0156 | -0.131 | -0.109 | 0.28 | 1.05 | -0.433 | -0.177 |
| GATACAGGGTCAGATAGAGGCCAGAGTATGGAAA | 3.28 | 6.34 | 4.42 | 1.75 | 4.42 | 3.16 | 0.893 | 1.42 |
| TCAGATAGGTAAAAGGTGAAAGTCGGTGTGGTAA | 2.19 | 1.89 | 0.855 | 1.85 | 3.06 | 1.76 | 0.528 | 0.262 |
| CAAACTAGGTCACAGAGGTCAGAGTCCGTGCGTA | 5.34 | 6.58 | 7.37 | 3.02 | 6.43 | 4.37 | 2.49 | 4.93 |
| CTCGAGAGGTCGGTTGAGGTGAGTATACGGATAA | 1.99 | 2.11 | 2.3 | 1.57 | 2.06 | 5 | 1.39 | 1.16 |
| ATATGTAGGTTAAGGGTCATTCATGTTGGTTCGC | 4.2 | 4.74 | 3.5 | 2.3 | 6.14 | 3.43 | 1.52 | 4.27 |
| ACTATTAGTTTACTTAGGGCAACCGATACGACGC | 0.74 | 0.56 | 1.01 | 1.17 | 0.51 | 1.66 | 0.312 | 0.435 |
| CGTGCAAGGTCAAGGTCAGTGAAAGAGACTCGAA | 5 | 6.85 | 7.64 | 3.8 | 6.7 | 4.26 | 3.18 | 3.35 |
| TCATATAGGTAAAAGGTGCAAGTCGGTGTGGTAA | 0.775 | 0.469 | 0.207 | 1.9 | 1.27 | 0.295 | -0.18 | 0.772 |
| TCTTGTAGATCACCAGGAGGTTAAGAAAGATCGA | 0.751 | 1.15 | 0.275 | 0.396 | 1.14 | 1.01 | -0.466 | 0.109 |
| TCTTGTAGATCAACAGGATGTTAAGAAAGATCGA | -0.63 | 0.136 | 0.033 | 0.72 | 0.385 | -0.148 | -0.851 | -0.332 |
| CCTAGCAGGCCAATCTGGGTCAGTCAAGGCTTGA | 1.82 | 0.465 | 1.02 | -0.281 | -0.197 | 2.97 | -0.159 | -0.52 |
| CCTACTTGGCCATTCAGAGGTCATTGATCATATG | 3.93 | 3.64 | 2.6 | 1.92 | 3.73 | 3.21 | 1.66 | 3.32 |
| CCTACTGGTCCAAAAAGGTCATTGATGCCGATAA | 4.58 | 4.42 | 4.17 | 1.56 | 4.74 | 3.35 | 1.18 | 3.81 |
| GATACAGGGTCAGCGAGAGGCCAGAGTATGGAAA | 3.12 | 6.57 | 4.48 | 1.31 | 4.6 | 3.3 | 0.369 | 0.864 |
| CCTACTGGGCCAAGGTAATTGATCAGTCAAAGCA | 0.0571 | -0.354 | -0.0827 | -0.902 | -0.382 | 0.383 | -0.112 | -0.51 |

| Sequence | PBM binding z-score [1] | PBM binding z-score [2] | PBM binding z-score [3] | PBM binding z-score [4] | PBM binding z-score [5] | PBM binding z-score [6] | PBM binding z-score [7] | PBM binding z-score [8] |
| --- | --- | --- | --- | --- | --- | --- | --- | --- |
| TCATATAGGTAAATTCTAGGTGAAAGTCCGATCT | 0.708 | 0.737 | 0.439 | 1.81 | 0.907 | 2.11 | 1.11 | 0.726 |
| TCTGGTAGGTCAACGATGGTCAGCTAATCTGCTA | 3.75 | 4.31 | 4.78 | 1.26 | 3.49 | 2.98 | 0.7 | 0.622 |
| CCAGACAGGTGAAACGTAACTCAGTCTGGTACGC | 0.0638 | 0.203 | 0.432 | 0.0553 | 0.53 | -0.118 | -0.567 | -0.448 |
| CCTTACGGGTCACACCAGGTTATAGCATCGGAGT | 3.26 | 4.99 | 4.64 | 1.32 | 5.18 | 5.22 | 0.963 | 1.61 |
| AGAATGAGATTATTAAGATCAGGGAATTGCGGTC | -0.433 | -0.202 | 0.0706 | -0.35 | -0.434 | -0.315 | -0.66 | -0.308 |
| TCATATAGGTAAAGGTGCAAGTCGAACGATATGA | 0.0991 | 0.803 | 0.522 | 0.75 | 1.18 | 0.151 | -0.746 | 0.385 |
| TCATAAAGGTAATACAGGTGAAAGTCGGCATCTA | 1.09 | 1.3 | 0.722 | 1.78 | 1.67 | 1.7 | 0.207 | 0.435 |
| AGAACGAGGGCACGCTGACTTGATAGCAGAGTAG | 1.15 | 1.84 | 1.95 | 1.66 | 1.34 | 1.76 | -0.184 | 0.649 |
| AGAATGAAGTTAAGATCAGGGAAACAGAATACAT | -0.296 | 0.141 | 0.297 | -0.544 | 0.166 | 0.135 | -0.599 | -0.0314 |
| ATATTTAGGTTAAGGGTCATTCAGGTTGGTTCGC | 4.22 | 4.81 | 3.84 | 2.51 | 5.68 | 3.95 | 3 | 5.16 |
| ATCGAACGGTCGTGAGGTGAGTATACAGAAAGGC | 0.679 | 0.948 | 1.19 | -0.665 | 0.53 | 1.48 | 0.666 | -0.261 |
| GTACCAAGGTCAATAGGTCGTTGATGAGTAGGCG | 4.86 | 6.58 | 5.59 | 2.86 | 5.66 | 3.68 | 1.77 | 2.55 |
| TCTTGTAGCTCAACAGGAGGTTAAGAAAGATCGA | -0.0225 | 0.173 | 0.0214 | -0.206 | 0.559 | 0.491 | -1.06 | -0.327 |
| CTTCCAAGGTGAACAAGGTCGTTGATTACTATTC | 2.18 | 1.8 | 1.62 | 1.57 | 1.69 | 3.41 | 2.03 | 2.34 |
| CGTCAAAGTTCAACGAAGGTAACGTAAAGCACGC | 4.08 | 5.47 | 6.39 | 4.2 | 4.5 | 4.52 | 0.29 | 3.33 |
| GCTCGGAGGACAAGATCAGAGCTTTGTCCGTAGA | -0.303 | -0.459 | 0.204 | -0.708 | -0.639 | 0.191 | -0.651 | -0.587 |
| CCTCCTGGGCCAAGGTCATTGATCAGTCAAAGCA | 3.38 | 3.6 | 3.13 | 0.822 | 3.1 | 3.43 | 2.34 | 3.08 |
